A selection: hits, their analogues and other compounds. The true share with any hit is near 3.5%.
TEAD-YAP inh = TEAD-YAP interaction inhibition | 640,000 compounds, 1.4% hits | HEK-TIYL cells, TEAD-Gal4/YAP UAS-luciferase luminescence | AID 1259422 | inhibition, % at 9.12 µM; in the data active means inhibition above about 32%
FBW7 activator = activators of human E3 ligase FBW7 | Q969H0 | AlphaScreen FBW7–phospho-cyclin E peptide binding, activator screen | normalized activity (activation), % at 26.1 µM | 650,000 compounds, 0.13% hits | AID 1259310; in the data active means normalized activity above about 1.9%;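 further: purified mutant Fbw7 with reduced substrate affinity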
MITF inh = blocks human microphthalmia-associated transcription factor; 650,000 compounds, 0.91% hits; inhibition, % at 2.6 µM; O75030; AlphaScreen MITF homodimerization, bead proximity signal; in the data active means inhibition above about 50%
Target sequence (O75030 whole entry, looked up): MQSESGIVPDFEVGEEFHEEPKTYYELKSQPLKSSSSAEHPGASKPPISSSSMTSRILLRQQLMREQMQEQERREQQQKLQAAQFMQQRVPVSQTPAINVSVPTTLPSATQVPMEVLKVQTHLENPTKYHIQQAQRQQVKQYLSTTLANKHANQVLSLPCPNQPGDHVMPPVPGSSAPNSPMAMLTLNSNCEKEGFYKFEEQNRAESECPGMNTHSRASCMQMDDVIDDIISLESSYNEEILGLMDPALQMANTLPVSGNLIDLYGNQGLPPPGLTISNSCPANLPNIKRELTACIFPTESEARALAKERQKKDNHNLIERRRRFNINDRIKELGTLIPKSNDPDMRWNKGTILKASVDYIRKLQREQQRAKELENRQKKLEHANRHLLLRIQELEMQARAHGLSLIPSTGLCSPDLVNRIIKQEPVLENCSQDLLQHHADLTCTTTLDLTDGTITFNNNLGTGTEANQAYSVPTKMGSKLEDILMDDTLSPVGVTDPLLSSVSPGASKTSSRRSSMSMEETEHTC
GPR151 ag = activates the human receptor GPR151; Q8TDV0; PathHunter beta-arrestin GPR151 cells, luminescence; activation, % at 11.2 µM; 650,000 compounds, 1% hits; AID 1508602; in the data active means activation above about 4.9%
MITF inh conf = confirmation of human MITF inhibitors; AlphaScreen MITF homodimerization, biotin/His-MITF beads; 4,700 compounds, 16% hits; shares compounds with MITF inh; inhibition, % at 2.6 µM;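 active means inhibition above a cutoff derived from the DMSO control wells, cut at about 28% in these data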;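 further: inhibitors lower the bead chemiluminescence by keeping MITF from dimerizing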
AS interf DR = counter-screen: compounds optically interfering with AlphaScreen | IC50, µM | AID 1259373 | AlphaScreen optical interference counterscreen, cell-free | shares compounds with MITF inh | 480 compounds, 6% hits; call rule not given here
AlphaScreen intf2 = AlphaScreen optical interference, counter-screen | shares compounds with MITF inh | 4,700 compounds, 7.6% hits | LysRS AlphaScreen counterscreen, signal interference, triplicate | inhibition, % at 2.6 µM;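 active means inhibition above a cutoff derived from the DMSO control wells, cut at about 30% in these data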
Each line names hits and unclear results; the compound was inactive in the other large screens (follow-up assays come after a bar, where shown); ! = a repeat was not active.

COc1ccc(C2CC(c3c(-c4ccccc4)c4cc(Br)ccc4[nH]c3=O)=NN2C(C)=O)cc1 (stereo not drawn)	none
Nc1ccc(C(=O)O)c(O)c1	MITF inh 88! | MITF inh conf 72 | AS interf DR inactive | AlphaScreen intf2 inactive
c1cc2c(cc1CN1CCCCC1)OCO2	none
CCN1CCN(CCNC(=O)CCCN2C(=S)NC(C)(C)CC2C)CC1 (stereo not drawn)	MITF inh 71 | MITF inh conf inactive | AlphaScreen intf2 inactive
O=C(NCCCCc1ccccc1)Nc1ccccc1	none
COc1ccc(Cl)cc1C(=O)N(Cc1nc(-c2ccccc2)no1)C(C)C	none
CCCC(=O)N1CCC(O)(c2cccc(F)c2)CC1	none
O=C(CNC(=O)c1cccs1)OCc1c(F)cccc1Cl	none
CCc1ccc(CN2CCN(CC3CC=CCC3)CC2)cc1 (stereo not drawn)	MITF inh 69.3 | MITF inh conf inactive | AlphaScreen intf2 inactive
CCOC(=O)c1[nH]c(C)c(C(=O)Nc2cccc(OC)c2)c1C	none
CCC(=O)Nc1cccc2ncccc12	none
CCOC(=O)c1sc(NC(C)=O)cc1C	none
O=C(Nc1ccccc1C(F)(F)F)c1ccccc1[N+](=O)[O-]	none
c1ccc(OCCCn2ccnc2)cc1	none
CCOc1cc(CN2CCN(C(=O)c3cccc(Cl)c3)CC2)ccc1OC	none
Clc1ccc(-c2csc3ncnc(NCCCN4CCOCC4)c23)cc1	MITF inh 96 | MITF inh conf inactive | AlphaScreen intf2 inactive
COc1ccc(-c2cnn3c(C(F)(F)Cl)cc(C)nc23)cc1OC	none
Cc1cc(O)ccc1N1C(=O)c2cc([N+](=O)[O-])cc3cc([N+](=O)[O-])cc(c23)C1=O	none
COc1ccccc1N(CC(=O)Nc1ccccc1C)S(=O)(=O)/C=C/c1ccccc1	none
CC(C)(C)c1cc(Cl)ccc1OCCCN1CCNCC1	MITF inh 76.1 | MITF inh conf inactive | AlphaScreen intf2 inactive
Fc1cc(-c2nc(Nc3ccc(N4CCOCC4)cc3)ncc2F)cc(N2CCOCC2)c1	none
COc1ccc(OCCCN2CCN(c3ccccc3OC)CC2)cc1	MITF inh 80.6 | MITF inh conf 52.5 | AlphaScreen intf2 39.4
N#Cc1ccc(CSCC(=O)NN=C2CCCC2)cc1	MITF inh 51 | MITF inh conf inactive | AlphaScreen intf2 inactive
O=S(=O)(Cc1ccc(F)cc1)NCC(c1ccsc1)N1CCOCC1 (stereo not drawn)	MITF inh 78.1 | MITF inh conf inactive | AlphaScreen intf2 inactive
Cc1ccc(NCc2ccccn2)c(Br)c1	MITF inh 58.9 | MITF inh conf inactive | AlphaScreen intf2 inactive
O=C(C1CCCN(Cc2ccco2)C1)N1CCCCCC1 (stereo not drawn)	MITF inh 54 | MITF inh conf inactive | AlphaScreen intf2 inactive
CC1=NN(c2ccc(C(=O)O)cc2)C(=O)/C1=C\c1ccc(C)o1	none
O=C(Cc1c[nH]c2ccccc12)NCC1Cc2cccc(-c3ccccn3)c2O1 (stereo not drawn)	none
CCc1ccc(C2CC(c3cc(OC)c(OC)c(OC)c3)n3nnnc3N2)cc1 (stereo not drawn)	none
Cn1c(=O)c2cc(C(=O)N3CCCC3)sc2c2ccccc21	none
COc1ccc(CN2CCN(Cc3ccc(OC)cc3OC)CC2)c(OC)c1	MITF inh 72 | MITF inh conf inactive | AlphaScreen intf2 inactive
CCC(=O)Nc1ccc2oc(-c3cccc(I)c3)nc2c1	none
c1ccc(-c2nc(NC3CC3)c3ncn(-c4ccccc4)c3n2)cc1	none
CCOC(=O)/C=C1\NC(c2ccccc2)=C(c2ccccc2)C1=O	MITF inh 56.0 | MITF inh conf inactive | AlphaScreen intf2 inactive
O=C(Nc1nccs1)c1c(F)cccc1Cl	none
CC(=O)Nc1ccc2nc(NC(=O)CCSc3ccc(C)cc3)sc2c1	none
COc1ccc(S(=O)(=O)N2CCC(N3CCN(C)CC3)CC2)cc1	MITF inh 73 | MITF inh conf inactive | AlphaScreen intf2 inactive
COc1ccc(CCNC(C)CC(=O)Nc2ccccc2)cc1 (stereo not drawn)	MITF inh 56 | MITF inh conf inactive | AlphaScreen intf2 inactive
O=C(COC(=O)c1cc(=O)c2ccccc2o1)NCc1ccc(Cl)cc1	MITF inh 51.5 | MITF inh conf inactive | AlphaScreen intf2 inactive
O=C(Cc1noc2ccccc12)N1CCN(c2ccc(-c3ccccn3)nn2)CC1	MITF inh 126 | MITF inh conf 112 | AlphaScreen intf2 101
CCOC(=O)C1CCN(S(=O)(=O)c2ccc(Cl)cc2OC)CC1	MITF inh 59 | MITF inh conf inactive | AlphaScreen intf2 inactive
O=C1C(=O)N(CCOCCO)C(c2cccs2)/C1=C(\O)c1ccc(F)cc1 (stereo not drawn)	MITF inh 54.9 | MITF inh conf inactive | AlphaScreen intf2 inactive
CCOC(=O)C1CCCCN1Cc1ccc(O)cc1 (stereo not drawn)	none
c1coc(CNc2ccc3ncc(-c4ccco4)n3n2)c1	MITF inh 56 | MITF inh conf 84 | AS interf DR inactive | AlphaScreen intf2 inactive
Cc1ccc2cc(/C=C(\C#N)c3ccc([N+](=O)[O-])cc3)c(N3CCOCC3)nc2c1	none
O=c1c2cn[nH]c2nc(SCc2cccc([N+](=O)[O-])c2)n1-c1ccc(Cl)cc1	none
Cc1cccc(CSc2nnc(CNC(=O)c3ccccc3)o2)c1	none
Cc1ccc(OCCCCN2CC(C)OC(C)C2)c([N+](=O)[O-])c1 (stereo not drawn)	MITF inh 62.6 | MITF inh conf inactive | AlphaScreen intf2 inactive
O=C(N/N=C/c1ccccc1C(F)(F)F)c1cccs1	none
CCC(C)N1CCN(CC2CC=CCC2)CC1 (stereo not drawn)	MITF inh 62.4 | MITF inh conf inactive | AlphaScreen intf2 inactive
COc1ccc(OC)c(CN2CCN(C(=O)C(c3ccccc3)c3ccccc3)CC2)c1	MITF inh 52 | MITF inh conf inactive | AlphaScreen intf2 inactive
Fc1ccc(CN2CCN(C3CCCCCC3)CC2)cc1	MITF inh 64.5 | MITF inh conf inactive | AlphaScreen intf2 inactive
CCn1c2ccccc2c2cc(CN3CCN(Cc4ccccc4C(F)(F)F)CC3)ccc21	MITF inh 70.0 | MITF inh conf inactive | AlphaScreen intf2 inactive
COc1ccc(CCC(=O)N2CCC(Cn3c(C)nc4ccccc43)CC2)cc1	MITF inh 77.8 | MITF inh conf inactive | AlphaScreen intf2 inactive
O=C(Nc1ccc(Oc2ccccc2)cc1)c1ccc2nc(-c3cccs3)sc2c1	none
CN(C)CCS(=O)c1cc(-c2cn[nH]c2)ccc1NC(=O)[C@@H]1Cc2cc(F)ccc2CN1 (stereo partly drawn)	FBW7 activator 1.9!, MITF inh 75! | MITF inh conf 68 | AS interf DR inactive | AlphaScreen intf2 inactive
COC(=O)C(=O)Nc1nnc(C2CCCC2)s1	MITF inh 78.7 | MITF inh conf inactive | AlphaScreen intf2 inactive
CCSCCOC(=O)C1=C(C)NC2=C(C(=O)C(C(=O)OC)C(C)C2)C1c1cccc(OCc2ccccc2)c1 (stereo not drawn)	MITF inh 71.1 | MITF inh conf inactive | AlphaScreen intf2 inactive
Nc1cc(-c2ccc(NC(=O)OCCc3ccccc3)cc2)ccn1	none
